# Activity calls are given as the source filed them. The calls were made as follows: active = hit-call score of the fitted dose curve at least 0.9, where 1 is the maximum; inactive = score below 0.9.
# Legend:
# [1] = read-out: Vascular cell adhesion molecule 1 (VCAM1), VCAM1 (gene 7412); experiment: BSK_4H_VCAM1: BioMAP Diversity Plus: 4H Assay for Vascular cell adhesion molecule 1 (VCAM1) Biomarker Activity (AID 2283033); details: primary human endothelial cells (HUVEC); actives raise or lower the signal;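 as to outcome: cell-surface VCAM-1 protein measured by ELISA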
# How it was run: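 Primary human umbilical vein endothelial cells were exposed to chemicals for 24 h, after which VCAM-1 was quantified by ELISA. Responses were fitted bidirectionally against DMSO as negative control and activity baseline.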
# [2] = read-out: Interferon-gamma inducible Protein 10 (IP10), CXCL10 (gene 3627); experiment: BSK_BE3C_IP10: BioMAP Diversity Plus: BE3C Assay for Interferon-gamma inducible Protein 10 (IP10) Biomarker Activity (AID 2283034); details: primary human bronchial epithelial cells; actives raise or lower the signal
# How it was run: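 Human primary bronchial epithelial cells were exposed to chemicals for 24 hours, after which IP-10 levels were measured by ELISA. Data were fitted bidirectionally against DMSO, which served as the negative control and activity baseline.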
# [3] = read-out: Monokine induced gamma interferon (MIG), CXCL9 (gene 4283); experiment: BSK_BE3C_MIG: BioMAP Diversity Plus: BE3C Assay for Monokine induced gamma interferon (MIG) Biomarker Activity (AID 2283035); details: primary human bronchial epithelial cells; actives raise or lower the signal;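 as to outcome: MIG protein measured by ELISA in BE3C cultures after 24 h of dosing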
# How it was run: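 MIG level was determined by ELISA after 24 h chemical treatment of primary human bronchial epithelial cells. Values were fitted bidirectionally with DMSO as the negative control and activity baseline.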
# [4] = read-out: Transforming growth factor beta 1 (TGFb1), TGFB1 (gene 7040); experiment: BSK_BE3C_TGFb1: BioMAP Diversity Plus: BE3C Assay for Transforming growth factor beta 1 (TGFb1) Biomarker Activity (AID 2283036); details: primary human bronchial epithelial cells; actives raise or lower the signal
# How it was run: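 Human primary bronchial epithelial cells (BE3C system) were dosed with chemical and TGF-b1 levels measured by ELISA at 24 h. Activity was fitted bidirectionally relative to DMSO negative control as baseline.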
# [5] = read-out: Plasminogen activator inhibitor-1 (PAI1), SERPINE1 (gene 5054); experiment: BSK_BE3C_PAI1: BioMAP Diversity Plus: BE3C Assay for Plasminogen activator inhibitor-1 (PAI1) Biomarker Activity (AID 2283037); details: primary human bronchial epithelial cells; actives raise or lower the signal
# How it was run: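 Human primary bronchial epithelial cells were exposed to chemical for 24 h, then PAI-1 was quantified by ELISA. Activity was fitted bidirectionally relative to the DMSO negative control baseline.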
# [6] = read-out: urokinase plasminogen activator (uPA), PLAU (gene 5328); experiment: BSK_BE3C_uPA: BioMAP Diversity Plus: BE3C Assay for urokinase plasminogen activator (uPA) Biomarker Activity (AID 2283038); details: primary human bronchial epithelial cells; actives raise or lower the signal;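 as to outcome: uPA protein level quantified by ELISA in cell cultures; uPA read one day after compound addition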
# How it was run: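 Using confluent primary human lung bronchial epithelial cultures, we dosed chemicals, waited 24 h, then ran a uPA ELISA, fitting bidirectionally against DMSO.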
# [7] = read-out: Urokinase-type plasminogen activator receptor (uPAR), PLAUR (gene 5329); experiment: BSK_BE3C_uPAR: BioMAP Diversity Plus: BE3C Assay for Urokinase-type plasminogen activator receptor (uPAR) Biomarker Activity (AID 2283039); details: primary human bronchial epithelial cells; actives raise or lower the signal;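 as to outcome: uPAR protein level measured by ELISA on the cells; cells exposed to compound for one day before measurement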
# How it was run: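 Primary human bronchial epithelial cells were dosed with chemical and harvested 24 h later; uPAR was quantified by ELISA. Activity was fitted bidirectionally against DMSO as negative control and baseline.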
# [8] = read-out: Interleukin-6 (IL6), IL6 (gene 3569); experiment: BSK_CASM3C_IL6: BioMAP Diversity Plus: CASM3C Assay for Interleukin-6 (IL6) Biomarker Activity for (AID 2283040); details: primary human coronary artery smooth muscle cells; actives raise or lower the signal
# [9] = read-out: Tissue plasminogen activator (tPA), PLAT (gene 5327); experiment: BSK_BE3C_tPA: BioMAP Diversity Plus: BE3C Assay for Tissue plasminogen activator (tPA) Biomarker Activity (AID 2283041); details: primary human bronchial epithelial cells; actives raise or lower the signal;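 as to outcome: tPA level quantified by ELISA one day after compound addition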
# How it was run: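 Human primary bronchial epithelial cells were dosed with chemical and tPA biomarker levels measured by ELISA 24 hours later. Activity was fitted bidirectionally against DMSO as negative control and baseline.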
# [10] = read-out: Interleukin-8 (IL8), CXCL8 (gene 3576); experiment: BSK_CASM3C_IL8: BioMAP Diversity Plus: CASM3C Assay for Interleukin-8 (IL8) Biomarker Activity (AID 2283042); details: primary human coronary artery smooth muscle cells; actives raise or lower the signal;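 also: IL-8 protein level quantified by ELISA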
Compound,outcome [1],outcome [2],outcome [3],outcome [4],outcome [5],outcome [6],outcome [7],outcome [8],outcome [9],outcome [10],AC50 [1],AC50 [2],AC50 [3],AC50 [4],AC50 [6],AC50 [7],AC50 [9]
CC(=O)OC[C@H]1O[C@@](COC(C)=O)(O[C@H]2O[C@H](COC(C)=O)[C@@H](OC(C)=O)[C@H](OC(C)=O)[C@H]2OC(C)=O)[C@@H](OC(C)=O)[C@@H]1OC(C)=O,inactive,inactive,inactive,inactive,inactive,inactive,inactive,inactive,inactive,inactive,–,–,–,–,–,–,–
CC(C)CCO,inactive,inactive,inactive,inactive,inactive,inactive,inactive,inactive,inactive,inactive,–,–,–,–,–,–,–
CC1(C)C(=O)N(Br)C(=O)N1Br,inactive,inactive,inactive,inactive,inactive,inactive,inactive,inactive,inactive,inactive,–,–,–,–,–,–,–
CCOC(=O)CC(CC(=O)OCC)(OC(C)=O)C(=O)OCC,inactive,inactive,inactive,inactive,inactive,inactive,inactive,inactive,inactive,inactive,–,–,–,–,–,–,–
Nc1ccc(Nc2ccccc2)cc1,–,inactive,inactive,inactive,inactive,inactive,inactive,inactive,inactive,inactive,3.97 µM (active),–,–,–,–,–,–
O=C(OC[C@H]1O[C@@H](OC(=O)c2cc(O)c(O)c(OC(=O)c3cc(O)c(O)c(O)c3)c2)[C@H](OC(=O)c2cc(O)c(O)c(OC(=O)c3cc(O)c(O)c(O)c3)c2)[C@@H](OC(=O)c2cc(O)c(O)c(OC(=O)c3cc(O)c(O)c(O)c3)c2)[C@@H]1OC(=O)c1cc(O)c(O)c(OC(=O)c2cc(O)c(O)c(O)c2)c1)c1cc(O)c(O)c(OC(=O)c2cc(O)c(O)c(O)c2)c1,–,–,–,–,inactive,–,–,inactive,–,inactive,9.44 µM (active),9.85 µM (active),10.2 µM (active),9.35 µM (active),1.87 µM (active),4.13 µM (active),1.45 µM (active)
CCN(C(=O)c1cc(C)cc(OC[C@H](C)Nc2ccncc2)c1)C(C)C,inactive,inactive,inactive,inactive,inactive,inactive,inactive,inactive,inactive,inactive,–,–,–,–,–,–,–
CN(C)c1ccc(N=NS(=O)(=O)O)cc1,–,inactive,inactive,inactive,inactive,inactive,inactive,inactive,inactive,inactive,8.31 µM (active),–,–,–,–,–,–
C1=CCCC=CCCC=CCC1,inactive,inactive,inactive,inactive,inactive,inactive,inactive,inactive,inactive,inactive,–,–,–,–,–,–,–
Cc1ccc(N)cc1O,inactive,inactive,inactive,inactive,inactive,inactive,inactive,inactive,inactive,inactive,–,–,–,–,–,–,–
Clc1nc(Cl)c(Cl)c(Cl)c1Cl,–,inactive,inactive,inactive,inactive,inactive,inactive,inactive,inactive,inactive,20 µM (active),–,–,–,–,–,–
Cc1ccc(S(=O)(=O)O)cc1C,inactive,inactive,inactive,inactive,inactive,inactive,inactive,inactive,inactive,inactive,–,–,–,–,–,–,–
CC(C)=CCCC(C)CCO (stereo not given),inactive,inactive,inactive,inactive,inactive,inactive,inactive,inactive,inactive,inactive,–,–,–,–,–,–,–
CCCCCCCCCCCCc1ccccc1,inactive,inactive,inactive,inactive,inactive,inactive,inactive,inactive,inactive,inactive,–,–,–,–,–,–,–
CC/C(=C\C(=N/O)C(N)=O)C(C)[N+](=O)[O-] (stereo not given),inactive,–,inactive,inactive,inactive,inactive,inactive,inactive,inactive,inactive,–,29.8 µM (active),–,–,–,–,–
O=c1n(CC2CO2)c(=O)n(CC2CO2)c(=O)n1CC1CO1 (stereo not given),–,inactive,inactive,inactive,inactive,inactive,inactive,inactive,inactive,inactive,23.4 µM (active),–,–,–,–,–,–
O=C1CCC(N2C(=O)c3ccccc3C2=O)C(=O)N1 (stereo not given),inactive,inactive,inactive,inactive,inactive,inactive,inactive,inactive,inactive,inactive,–,–,–,–,–,–,–
CC(=O)c1ccc2c(c1)[C@H](NC(=O)c1ccc(F)cc1)[C@@H](O)C(C)(C)O2,inactive,inactive,inactive,inactive,inactive,inactive,inactive,inactive,inactive,inactive,–,–,–,–,–,–,–
O=C(O)c1cccc(Oc2ccccc2)c1,inactive,inactive,inactive,inactive,inactive,inactive,inactive,inactive,inactive,inactive,–,–,–,–,–,–,–
COc1ccc(-n2nc(C(F)F)cc2-c2ccc(S(C)=O)cc2)cc1 (stereo not given),inactive,inactive,inactive,inactive,inactive,inactive,inactive,inactive,inactive,inactive,–,–,–,–,–,–,–
O=C(NS(=O)(=O)/C=C/c1ccccc1)c1ccc(F)cc1Cl,inactive,inactive,inactive,inactive,inactive,inactive,inactive,inactive,inactive,inactive,–,–,–,–,–,–,–
CC(C)(O)c1coc(S(=O)(=O)NC(=O)Nc2c3c(cc4c2CCC4)CCC3)c1,inactive,inactive,inactive,inactive,inactive,inactive,inactive,inactive,inactive,inactive,–,–,–,–,–,–,–
